Reference: PubChem BioAssay (NCI)
Several values for one entry are separate records, joined by “and”; a condition that tells them apart may be missing. Identical values can stand only once. The panel holds about 83,000 compounds, 20% with a hit somewhere; the sample as a whole holds those more often.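 Cell lines were cultured in 96-well plates, exposed to a single compound concentration, and assessed for percent growth 48 hours later.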 Activity calls are given as the source filed them. The calls were made as follows: active = growth percent below 10; inactive = the rest.

Columns and labels:
Assay in all cases: NCI-60 one-dose screen, 48 h (100 = growth as untreated, 0 = no growth, -100 = all killed)
Details in all cases: 10 µM unless noted
HCT-15 colon = system: HCT-15 colon
HT29 colon = system: HT29 colon
SNB-75 CNS = system: SNB-75 CNS
SNB-19 CNS = system: SNB-19 CNS
PC-3 prostate = system: PC-3 prostate
SK-MEL-5 melanoma = system: SK-MEL-5 melanoma
UACC-62 melanoma = system: UACC-62 melanoma
LOX IMVI melanoma = system: LOX IMVI melanoma
SK-MEL-28 melanoma = system: SK-MEL-28 melanoma
SK-MEL-2 melanoma = system: SK-MEL-2 melanoma
SN12C renal = system: SN12C renal
UO-31 renal = system: UO-31 renal
TK-10 renal = system: TK-10 renal
ACHN renal = system: ACHN renal
CAKI-1 renal = system: CAKI-1 renal
A498 renal = system: A498 renal
CCRF-CEM leukemia = system: CCRF-CEM leukemia
U251 CNS = system: U251 CNS
EKVX NSCLC = system: EKVX NSCLC
MOLT-4 leukemia = system: MOLT-4 leukemia

Row | Structure (SMILES) | growth (HCT-15 colon) | growth (HT29 colon) | growth (SNB-75 CNS) | growth (SNB-19 CNS) | growth (PC-3 prostate) | growth (SK-MEL-5 melanoma) | growth (UACC-62 melanoma) | growth (LOX IMVI melanoma) | growth (SK-MEL-28 melanoma) | growth (SK-MEL-2 melanoma) | growth (SN12C renal) | growth (UO-31 renal) | growth (TK-10 renal) | growth (ACHN renal) | growth (CAKI-1 renal) | growth (A498 renal) | growth (CCRF-CEM leukemia) | growth (U251 CNS) | growth (EKVX NSCLC) | growth (MOLT-4 leukemia)
1 | NC(=S)NS(=O)(=O)c1ccc(N)cc1 | 96.8% (inactive) | 109% (inactive) | 93% (inactive) | 113% (inactive) | 102% (inactive) | 101% (inactive) | 119% (inactive) | 105% (inactive) | 109% (inactive) | 109% (inactive) | 109% (inactive) | 88.1% (inactive) | 110% (inactive) | 96.5% (inactive) | 94.8% (inactive) | 82.8% (inactive) | 106% (inactive) |  |  | 
2 | CCCCCCCCCCCCCCCCOc1ccc(C)cc1 | 108% (inactive) | 106% (inactive) | 104% (inactive) |  | 102% (inactive) | 108% (inactive) | 105% (inactive) | 87.3% (inactive) | 111% (inactive) | 115% (inactive) | 104% (inactive) | 81.5% (inactive) | 109% (inactive) | 104% (inactive) | 105% (inactive) | 92.3% (inactive) | 127% (inactive) | 101% (inactive) | 99.7% (inactive) | 103% (inactive)
3 | N#C/C(=C1C=C/C(=N/O)C(Br)=C/1)c1ccccc1 | 23.1% (inactive) | 8.98% (active) | 23% (inactive) | 94.9% (inactive) |  | 53.6% (inactive) | 33.1% (inactive) | 1.02% (active) | 61.3% (inactive) | -22.3% (active) | 32.7% (inactive) | 36.7% (inactive) | 45% (inactive) | 24.5% (inactive) | 15.1% (inactive) | 63.7% (inactive) | 4.04% (active) | 26.5% (inactive) |  | 
4 | Cc1ccc(-c2noc(CC(=O)c3ccc([N+](=O)[O-])cc3)n2)cc1 | 98.3% (inactive) | 101% (inactive) | 94.6% (inactive) |  | 98.6% (inactive) | 91.6% (inactive) | 91.1% (inactive) | 89.5% (inactive) | 105% (inactive) | 110% (inactive) | 94.1% (inactive) | 89.6% (inactive) | 115% (inactive) | 103% (inactive) | 97.1% (inactive) | 86.7% (inactive) | 96.7% (inactive) | 96.8% (inactive) | 95.9% (inactive) | 90.5% (inactive)
5 | COc1ccc(Cn2c(NCCN=C(N)N)nc(=O)n(Cc3ccc(F)cc3)c2=O)cc1 | 103% (inactive) and 106% (inactive) | 101% (inactive) and 100% (inactive) | 55.1% (inactive) and 22.7% (inactive) | 77.6% (inactive) and 78.7% (inactive) |  | 98.7% (inactive) and 99.9% (inactive) | 112% (inactive) and 98.4% (inactive) | 96.2% (inactive) | 103% (inactive) and 97.9% (inactive) | 101% (inactive) |  | 77.7% (inactive) and 75.3% (inactive) | 103% (inactive) and 104% (inactive) | 97.7% (inactive) and 102% (inactive) | 95.2% (inactive) and 86.5% (inactive) | 92.1% (inactive) and 97.1% (inactive) | 93.1% (inactive) and 87.4% (inactive) | 81.7% (inactive) |  | 84.6% (inactive) and 88.4% (inactive)
6 | CC1CCCc2sc3nc(NNC(=O)c4cnccn4)n(-c4ccccc4)c(=O)c3c21 (stereo not given) | 26.4% (inactive) and 24.6% (inactive) | 22.4% (inactive) and 26.2% (inactive) | 36.4% (inactive) and 2.93% (active) | 25.8% (inactive) and 21.6% (inactive) |  | -38.3% (active) and -65.9% (active) | -33.9% (active) and -8.57% (active) | 0.839% (active) and 2.01% (active) | 11.7% (inactive) and 27.4% (inactive) |  | 20% (inactive) and 16.7% (inactive) | 8.23% (active) and 5.71% (active) | 30.3% (inactive) and 37.9% (inactive) | 8.58% (active) and 19.9% (inactive) | 5.81% (active) and 0.832% (active) | 27.8% (inactive) | 3.85% (active) and 0.781% (active) | 4.39% (active) and 8.03% (active) | 14.8% (inactive) and 7.14% (active) | 5.36% (active) and 10.6% (inactive)
7 | O=C(Nc1cccc(Cl)c1)c1cc2ccccc2cc1O | 16.3% (inactive) and 9.55% (active) | 104% (inactive) and 60.1% (inactive) | 45.7% (inactive) and 33.6% (inactive) | 13.2% (inactive) |  | -14.7% (active) and -23.9% (active) | 13.8% (inactive) and 18.4% (inactive) | 25.3% (inactive) and 11% (inactive) | 35.7% (inactive) and 42% (inactive) |  | 4.02% (active) and 7.65% (active) | 5.45% (active) and -9.87% (active) | 54.7% (inactive) and 26.8% (inactive) | 12.8% (inactive) and 12.2% (inactive) | 3.2% (active) and -1.64% (active) | -33.6% (active) | 38.2% (inactive) and 53.2% (inactive) | 13% (inactive) and 6.25% (active) | 10.5% (inactive) and 15.9% (inactive) | 26.3% (inactive) and 11.1% (inactive)
8 | CC1(C)[C@@H](OC(=O)CCC(=O)O)CC[C@]2(C)[C@H]3C(=O)C=C4[C@@H]5C[C@@](C)(C(=O)O)CC[C@]5(C)CC[C@@]4(C)[C@]3(C)CC[C@@H]12 | 101% (inactive) and -39.6% (active) | 103% (inactive) and -8.67% (active) | -68.7% (active) | 102% (inactive) and -3.23% (active) |  | 105% (inactive) and -82.7% (active) | 106% (inactive) and -80% (active) | 104% (inactive) and -50.8% (active) | 105% (inactive) and -66% (active) | 107% (inactive) and -59.9% (active) | 102% (inactive) and -19.1% (active) | 102% (inactive) and -96.1% (active) | 104% (inactive) and -36.8% (active) | 103% (inactive) and -79.6% (active) | 100% (inactive) and -30.4% (active) | 112% (inactive) and -65.7% (active) | 92.6% (inactive) and -37.2% (active) | 110% (inactive) and -91.2% (active) | 107% (inactive) and -33.4% (active) | 88.3% (inactive) and -35% (active)
9 | CCN(CC)CCOc1ccc(/C=N/Nc2nc3c([nH]2)c(=O)n(C)c(=O)n3C)cc1 | 97.2% (inactive) and 103% (inactive) | 99.9% (inactive) and 91.4% (inactive) | 88.4% (inactive) and 90.3% (inactive) |  | 99.4% (inactive) and 88.5% (inactive) | 102% (inactive) and 107% (inactive) | 94.2% (inactive) and 99.8% (inactive) | 104% (inactive) and 92.3% (inactive) | 115% (inactive) and 112% (inactive) | 102% (inactive) and 107% (inactive) | 98.9% (inactive) and 96.5% (inactive) | 80.8% (inactive) and 79.6% (inactive) | 94.2% (inactive) and 101% (inactive) | 102% (inactive) and 94.6% (inactive) | 118% (inactive) and 85.6% (inactive) | 88.5% (inactive) and 88.9% (inactive) | 83.5% (inactive) and 103% (inactive) | 98.6% (inactive) and 113% (inactive) | 99.1% (inactive) and 95.8% (inactive) | 88.4% (inactive) and 102% (inactive)
10 | c1ccc2cc(C[n+]3ccn(Cc4ccc5ccccc5n4)c3)ccc2c1 | 96.3% (inactive) and 101% (inactive) | -30.7% (active) and 10.7% (inactive) | 18.9% (inactive) and 33.2% (inactive) | 13.3% (inactive) and 19.7% (inactive) |  | -87.6% (active) and -67.9% (active) | -1.09% (active) and 10.6% (inactive) | -30.6% (active) and 20.1% (inactive) | 8.97% (active) and 41.2% (inactive) |  | 2.29% (active) and 11.9% (inactive) | 98% (inactive) and 86.4% (inactive) | -27% (active) and 80.5% (inactive) |  | 96.2% (inactive) | 49.1% (inactive) and 61.6% (inactive) | 10.8% (inactive) and 40.5% (inactive) | 12.4% (inactive) and 23% (inactive) | 15.9% (inactive) and 69% (inactive) | 0.992% (active) and 34% (inactive)
